# PubChem BioAssay AID603 (National Center for Advancing Translational Sciences (NCATS), 2007)
# Out of some 71,000 compounds screened, about 180 (0.25%) were called active. For the sample, actives were picked, then their nearest neighbours and some compounds at random. Unmarked numbers belong to inactive results. Calls come from the whole dose curve; as a rule, active = well fitted curve in the direction sought with a large enough effect; inconclusive = small, poorly fitted or top-dose-only effect; inactive = flat fitted curve, though single readings scatter.
# Tested on: DNA polymerase III holoenzyme (E. coli)
# Experiment: qHTS Assay for Inhibitors of DNA Polymerase III Holoenzyme System
# Conditions: reconstituted DNA polymerase III holoenzyme replication, biochemical; series mostly up to 57.1 µM; activity change, negative = inhibition: at the top concentration
# Protocol: NIH Molecular Libraries Screening Centers Network [MLSCN]
# NIH Chemical Genomics Center [NCGC]
# Assay Provider: Charles McHenry, University of Colorado
# E. coli DNA polymerase III holoenzyme complex was assayed for DNA production by fluorescent detection of the double-stranded DNA product with PicoGreen dye. The holoenzyme complex was reconstituted from the following purified protein components: DNA Polymerase III, beta subunit processivity factor, SSB single-stranded DNA binding protein, and Primase. Single-stranded, circular M13Gori was used as a substrate with dNTPs and NTPs also supplied to the substrate reagent. Compounds from the NCGC collection were incubated with the holoenzyme mixture for 15 min at room temperature to allow binding to occur, and then the reaction was started by the addition of substrate. After 30 min incubation at room temperature, PicoGreen solution containing EDTA was added to stop the reaction and to visualize the double-stranded DNA produced. Reaction progress was measured in a ViewLux CCD imager in fluorescence intensity mode by using 480 nm excitation and 540 nm emission filter set.
# NCGC Assay Protocol Summary:
# Buffer. 50 mM Hepes-KOH, pH 7.5, 5 % Glycerol, 0.02% NP40, 30 mM potassium;
# glutamate, 1.5 mM Magnesium Acetate, 16 uM TCEP.
# Buffer in columns 3 and 4 as negative control (no enzyme).
# Substrate solution: 5 uM each dATP, dGTP, dCTP and TTP, 50 uM each GTP, CTP, UTP and 200 uM ATP, 1.4 nM M13gori (final concentrations).
# Enzyme: 154 nM SSB, 2 nM Primase, 1 nM Beta, 0.35 nM Pol III (final concentrations).
# PicoGreen/EDTA: 10 mM Tris-HCl, 10 mM EDTA, 5 uM PicoGreen (final concentrations).
# Control titration: ChemBridge 5805060 (from 10 mM, then 1:2, in duplicate) was pin-transferred to upper half of column 2.
# Three uL of holoenzyme mixture were dispensed to 1536-well Greiner black solid bottom plates. Compounds and controls (23 nL) were transferred via Kalypsys PinTool. The plates were incubated for 15 min at room temperature, and then 1 uL of substrate solution was added to start the reaction. After room temperature incubation for 35 minutes, 1 uL of PicoGreen solution was added to each well and the plates were read 480 nm excitation and 540 nm emission using ViewLux (Perkin-Elmer) High-throughput CCD imager and fluorescence protocol settings.
# Keywords: NIH Roadmap, MLSCN, MLI, MLSMR, qHTS, NCGC, DNA Polymerase III, DNAPol3, DNAPoly3, DNA replication targets
# % is set by controls: 0 for no effect and ±100 for the full control effect; potency is the fitted concentration of half-maximal effect.
SMILES,"activity change, negative = inhibition",Potency
O=C(O)c1ccc(C(=O)c2ccccc2C(=O)O)cc1C(=O)O,–,3.98 µM (active)
O=C(NCCCCO)C(F)(F)C(F)(F)C(F)(F)C(=O)NCCCCO,-1.7%,–
Cc1ccc(S(=O)(=O)Nc2ccccc2CNc2c(C)n(C)n(-c3ccccc3)c2=O)cc1,-1.6%,–
COc1ccc(CCNC(=O)CCn2c(=O)oc3ccccc32)cc1OC,-6.6%,–
N#Cc1ccc(CN2CCCC3(CCN(C(=O)c4ccco4)CC3)C2)cc1,22.9%,–
Cc1cccc(C(=O)O)c1,7.4%,–
CC(C)C[C@@H](CC(=O)N[C@@H](CCC(=O)O)CC(=O)O)NC(=O)[C@@H]1CCCC[C@H]1NC(=O)C[C@@H](NC(=O)C[C@H](CO)NC(=O)[C@@H]1CCCC[C@H]1N)C(C)C,-7.3%,–
O=S(=O)(/C=C/c1ccccc1)NCCc1ccccn1,-1%,–
COc1ccccc1-c1c(C)nn2c(C)c(C(C)=O)cnc12,-6.3%,–
Oc1ccccc1CNCc1ccccc1O,-9.4% [at 11.4 µM],–
CN(C)C(=O)c1ccc(-c2cncnc2NC2CCNCC2)cc1,-0.4%,–
COC(=O)[C@@]1(Cc2ccc(F)cc2)[C@H]2c3cc(C(=O)N(C)C)n(CCc4c[nH]c5ccc(OC)cc45)c3C[C@H]2CN1C(=O)c1ccccc1,-11%,–
O=C(c1cc(C(F)(F)F)cc(C(F)(F)F)c1)N1CCC[C@@]2(CCN(c3ccccn3)C2)C1,-5.9%,–
c1ccc(CSCCc2ccncc2)cc1,-2.4% [at 11.4 µM],–
CCN(CC(=O)NCc1cccs1)c1nnnn1-c1ccccc1,-8.3%,–
CCCn1c(C)nc2c(NCCCCN(CC)CC)nc(C)nc21,-1.5%,–
Cc1ccccc1C(=O)O,1.3%,–
COc1ccc(C(=O)OCC(=O)c2ccc(C)c(S(=O)(=O)N3CCOCC3)c2)cc1OC,-0.2%,–
CC(C)c1nnc(NC(=O)C2CCCN2S(=O)(=O)c2ccc(Cl)cc2)s1 (stereo not given),-2.6%,–
CCOc1ccc(NC(=O)CCC(=O)n2nc(C)cc2C)cc1,-2.9%,–
C[N+](C)(CCCCCC[N+](C)(C)CCCN1C(=O)c2cccc3cccc(c23)C1=O)CCCN1C(=O)c2cccc3cccc(c23)C1=O,–,15.8 µM (active)
O=C1N(Cc2ccc3c(c2)OCO3)c2ccccc2C1(O)c1c[nH]c2ccccc12 (stereo not given),5.2%,–
c1cncc(-c2nc(N3CCNCC3)c3ccccc3n2)c1,-8.1%,–

SMILES,"activity change, negative = inhibition",Potency
O=C1CC(c2ccccc2)C(=O)N1c1cccc(O)c1 (stereo not given),-3.8%,–
COc1ccc(OC)c(C(=O)c2ccc(C(=O)O)cc2)c1,1.1%,–
CC1(C)S[C@@H]2[C@@H](NC(=O)[C@@H](N)c3ccccc3)C(=O)N2[C@H]1C(=O)O,-5.3%,–
O=C(c1ccncc1)N1CCC2(CCN(Cc3cc(C(F)(F)F)cc(C(F)(F)F)c3)CC2)CC1,-6.3%,–
Cn1c(C(=O)NCCc2ccsc2)cc2c(=O)n(C)c3ccccc3c21,-10%,–
COC(=O)[C@@]1(Cc2ccc(F)cc2)[C@H]2c3cc(C(=O)N4CCCC4)n(C[C@H](O)CO)c3C[C@H]2CN1C(=O)c1ccccc1,0.9%,–
Cc1[nH]c(N)nc(=S)c1CCCNc1ccccc1,-9.5% [at 11.4 µM],–
CC[N+](C)(CC)CCC[n+]1c(-c2ccccc2)c2cc(N)ccc2c2ccc(N)cc21,–,2 µM (active)
O=C(Nc1ccccc1C(=O)N1CCOCC1)C1CCC(=O)N1C1CCCC1 (stereo not given),-7.4%,–
CC1CCCC(C)N1CCCNC(=O)c1cc2c(=O)n(C)c3ccccc3c2n1C (stereo not given),-10.1%,–
CCOc1ccc(CCNC(=O)C2CCN(c3ccc(N4CCOCC4)nn3)CC2)cc1OCC,-4.2%,–
CC(=O)N1[C@H](C)C=C[C@]1(Cc1ccccc1)C(=O)NCc1ccccn1,10.3%,–
CCCC[C@@H]1C[C@H]1C(NC(=O)c1ccco1)c1ccc(C(=O)OC)cc1 (stereo not given in full),-5.4%,–
CCC1Oc2ccc(Cl)cc2N(CC(=O)O)C1=O (stereo not given),-1.1%,–
CS(=O)(=O)Nc1cccc(-c2cncnc2Nc2ccccc2)c1,-2%,–
C=CCOC(=O)c1ccccc1C(=O)OCC=C,8.7%,–
CCOC(=O)c1c(C2CC2)csc1NC(=O)CSCc1c(C)noc1C,-5.2%,–
N#C/C=C1\Sc2ccccc2C(=O)N1CC(=O)N1CCN(S(=O)(=O)c2ccccc2)CC1,8.5%,–
COc1ccc2oc(=O)c(C(=O)O)cc2c1,0.4%,–
C[C@@H](C(=O)Nc1ccc2ccccc2c1)[C@@H]1C[C@@]1(C)[C@@H](NC(=O)c1cccnc1)c1ccccc1,2.5%,–
O=C(c1cc(C(F)(F)F)cc(C(F)(F)F)c1)N1CCC2(CC1)CN(c1ccncc1)C2,-0.9%,–
Cc1cc(C)cc(N(CC(=O)Nc2c(C)n(C)n(-c3ccccc3)c2=O)S(C)(=O)=O)c1,2.7% [at 11.4 µM],–
